# Sampled rows, rich in hits. Any-hit rate of the full collection: about 4.7%.
# HSF-1 act: increases HSF-1 driven luciferase reporter signal | NIH3T3-HGL HSF-1 luciferase reporter, MG132, 8 h; 100% = twice DMSO control signal | activation, % at 9 µM | 1.7% of 300,000 active | AID 504408;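 active = mean replicate activation of at least 50% with a set share of replicates each reaching 50%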;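 note: 0% = median of the neutral control wells and 100% = twice that signal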
# HSP90 inh: inhibitors of HSP90 luciferase refolding in rabbit reticulocyte lysate; inhibition, % at 5.6 µM; AID 1789; luciferase refolding luminescence, 3 h; 0.91% of 290,000 active;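 active = inhibition above the screen-wide mean plus 3 SD, computed separately per campaign, cut at about 16% in these data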;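 note: 0% = DMSO wells and 100% = 60 µM geldanamycin wells; inhibitors lower the luminescence because luciferase stays unfolded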
# EBV LMP1 NFkB: inhibitors of Epstein-Barr LMP1-induced NF-kappaB reporter; LMP1-induced NF-kappaB luciferase reporter cells, luminescence; inhibition, % at 12.5 µM; 0.69% of 350,000 active; AID 504558; in the data active = inhibition above about 41%;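 note: 0% = neutral control wells and 100% = reference inhibitor control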
# TWEAK-Fn14 inh: inhibitors of TWEAK-Fn14 interaction signaling | TWEAK-stimulated Fn14 reporter cells, luciferase luminescence, 8 h | inhibition, % at 10 µM | 2% of 360,000 active | AID 1159606; in the data active = inhibition above about 50%
# TROY signal inh: TROY signaling inhibition | Q293 LMP1-TROYcd NF-kB luciferase reporter, 4 h | inhibition, % at 10 µM | 0.98% of 360,000 active | AID 1347056;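 active = compounds whose plate-normalised and pattern-corrected inhibition of the luciferase reporter signal at the single screening dose is 50% or more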
# HSF1 inhib: HSF1 inhibition. NIH3T3-HGL HSE-luciferase, MG132-induced, luminescence 8 h; active compounds read low. activity change, negative = inhibition, % at 7.5 µM (by protocol). 0.77% of 300,000 active. AID 2098;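 active = more than half of replicate wells show activity change below -50%, luminescence cut by over half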;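 note: luciferase reports HSF-1 transcriptional activity via heat shock element; 0% = median of DMSO wells and -100% = zero luminescence signal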
# Starred values were filed as active, the others as inactive; x = not tested or not shown.
SMILES,HSF-1 act,HSP90 inh,EBV LMP1 NFkB,TWEAK-Fn14 inh,TROY signal inh,HSF1 inhib
N#Cc1c(NC(=O)Cn2c(=O)oc3ccccc32)oc(-c2ccccc2)c1-c1ccccc1,3.7,-0.1,-13.0,-14.1,68.1*,2.6
O=C(NCCN1CCC(n2c(=O)[nH]c3ccccc32)CC1)c1ccc(F)cc1F,x,x,x,-14.1,-9.7,x
CCn1c(C)cc(C=C2C(=O)c3ccccc3C2=O)c1C,11.3,3.7,-14.4,53.6*,31.0,-0.3
CC(=O)Nc1ccc(Sc2ncnc3scc(-c4ccccc4)c23)cc1,0.3,-0.2,13.6,61.9*,28.9,-3.0
CC1(C(=O)NCCC#N)CCN1C(=O)c1ccccc1CCc1ccccc1 (stereo not given),x,x,x,14.3,-3.7,x
Cc1cc(NC(=O)CSc2nnc(-c3ccco3)n2C)no1,x,x,70.7*,-5.6,-3.8,x
O=C(CCCOc1ccc(Cl)cc1Cl)N1CCN(c2ccccn2)CC1,-14.7,1.0,4.1,-11.5,36.0,2.1
COc1ccc(NC(=O)C[C@H]2C(=O)N(Cc3ccccc3)C[C@@H]2CSC)cc1,x,x,-4.5,-24.8,-5.0,x
O=C1ON=C(c2ccccc2)/C1=C/c1ccc(-c2ccccc2[N+](=O)[O-])o1,x,-0.4,-7.4,94.7*,-1.5,x
COCC(=O)N1C[C@H]2CON(C)[C@H]2C[C@H]1c1ccc(N2CCCCC2)cc1,x,x,x,-7.2,5.4,x
O=C(c1cccs1)N1C[C@H](O)[C@@H](n2cc(-c3ccc(F)cc3)nn2)C[C@@H]1c1ccccc1,x,x,1.7,5.2,-13.1,x
CCOc1ccc(S(=O)(=O)Nc2ccc(C(=O)N(CC)CC(=O)NCc3cccs3)cc2)cc1,x,x,-3.1,74.0*,0.8,x
COc1ccc(Cl)cc1-c1cc(C(=O)N[C@H](C)c2ccccc2)[nH]n1,x,x,x,-23.6,-1.1,x
Cc1ccc(NC(=O)CN2C(=O)C3CCCCN3C(=O)c3ccccc32)cc1 (stereo not given),0.1,-1.9,2.3,52.6*,x,0.6
Cc1cccc(N2CCN(C(=S)Nc3ccc4nc(N5CCN(C)CC5)cc(C)c4c3)CC2)c1C,12.7,4.0,82.4*,-83.8,8.1,3.3
CCCC(=O)OC/C(O)=C(\C#N)c1nc2ccccc2[nH]1,11.7,-0.6,1.2,9.5,-0.7,-0.2
Cc1cc(C(=O)COc2ccc(C#N)cc2)c(C)n1-c1ccc2c(c1)OCO2,-19.4,-4.1,9.0,88.6*,0.7,-7.2
COc1ccccc1-c1cc2nc(NCCOc3ccccc3)ccn2n1,x,x,x,8.4,1.4,x
O=C(/C=C/c1ccccc1)Nc1ccc(N2CCCCC2)cc1,22.0,-5.4,-14.8,-38.5,-37.4,4.1
CCCS(=O)(=O)c1nnnn1-c1cccc(OC)c1,-94.7,1.2,18.3,69.3*,52.1*,-94.7*
O=C(NC1CCCC1)c1cc(COc2ccc3ncccc3c2)on1,2.3,-0.8,28.4,24.6,29.2,-6.5
COc1ccc(CC(=O)Nc2nc(-c3ccc(OC)c(OC)c3)cs2)cc1OC,5.9,-3.9,28.6,46.3,42.3,4.7
O=C(NC(c1ccccc1)c1ccc2ccccc2n1)C1CCN(CCOc2ccc(Cl)cc2)CC1 (stereo not given),x,x,x,92.5*,10.8,x
CC(C)(C)NC(=O)c1cccc(NC(=O)c2ccc3c(c2)C(=O)N(C(C)(C)C)C3=O)c1,-27.7,-4.2,-31.2,-3.5,56.6*,-11.2
Clc1ccc2nc(CSc3ncn[nH]3)cn2c1,-4.8,1.7,-3.5,-20.6,-14.4,4.2
SMILES,HSF-1 act,HSP90 inh,EBV LMP1 NFkB,TWEAK-Fn14 inh,TROY signal inh,HSF1 inhib
COc1ccc(CCNC(=O)Cc2ccc(Cl)cc2)cc1OC,8.3,-6.2,-5.2,10.9,-10.9,0.8
CC(=O)c1cccc(NC(=O)COc2cc3oc(=O)c(CC(C)O)c(C)c3cc2Cl)c1 (stereo not given),-3.0,0.5,20.5,59.8*,44.7,-16.5
Cc1ccccc1N1CCN(CC(=O)Nc2nc(C)c(C(=O)N(C)C)s2)CC1,-7.9,1.3,0.2,3.4,-2.2,-5.0
COc1ccc(C(=O)/C(C#N)=N/Nc2ccc([N+](=O)[O-])cc2)cc1,x,-4.6,31.0,59.0*,62.8*,x
C/C(CC(=O)Nc1ccc(C)c(Cl)c1)=N\NC(=O)c1cccc(O)c1,44.7,-1.4,-0.5,-3.8,17.0,32.4
CC1(Cc2ccc(OC(F)(F)F)cc2)C(=O)Nc2c(Cl)ccc(Cl)c21 (stereo not given),x,x,x,-8.0,-11.7,x
COc1ccc(S(=O)(=O)NC(CC(=O)NCc2ccco2)C(C)C)cc1 (stereo not given),15.1,-3.2,83.6*,-15.7,-5.4,6.2
Cc1ccc(C)c(Nc2ncccc2C(=O)NCc2cccs2)c1,55.3*,0.0,-12.1,18.8,-7.8,23.5
CN1OC[C@@H]2CN(C(=O)CCc3ccccc3)[C@H](c3ccc(N4CCCCC4)cc3)C[C@@H]21,x,x,x,-5.5,-7.0,x
CCCS(=O)(=O)NC(=O)C1(C)CCCN(C(=O)c2c(OC)cccc2OC)C1 (stereo not given),x,x,x,3.6,13.7,x
CN(CC(=O)Nc1ccc(F)cc1)C(=O)C1Cc2ccccc2CN1S(C)(=O)=O (stereo not given),x,x,-4.3,-10.5,-9.2,x
O=S(=O)(c1ccc(-c2csc(Nc3ccc(F)cc3)n2)cc1)N1CCCC1,-5.2,1.9,18.3,22.8,44.7,13.0
O=C1N(O)C2(C=CCCC2)/C(=N\O)C12CCCCC2 (stereo not given),7.3,2.0,-0.5,-3.5,5.1,-9.2
Cn1c(SCC(=O)NNC(=O)Nc2ccc(Cl)cc2)nnc1-c1ccccc1,55.5*,5.3,x,x,x,14.8
N#Cc1ccc(C#Cc2ccc3oc4ccccc4c(=O)c3c2)cc1,x,x,2.3,-22.2,8.0,x
Cc1cc(NC(=O)CSc2nnc(C)n2C)no1,-68.0,-1.4,-1.5,15.7,-5.2,-59.2*
O=C(O)/C=C/C(=O)Nc1cc(F)ccc1F,-77.3,-0.8,8.8,7.6,-3.1,-71.5*
Cc1ccc(/C=N/N=C/c2ccc(C)s2)s1,77.5*,0.5,-43.5,7.1,-44.1,36.1
O=C(Nc1cccc2ccccc12)c1csc([C@@H]2O[C@H](CO)[C@H](O)[C@H](O)[C@H]2O)n1,x,x,x,12.0,-1.3,x
Cc1cccc(C)c1NC(=O)COC(=O)c1cccc2c1C(=O)c1ccccc1C2=O,81.8*,0.8,15.5,2.9,14.7,30.4
CC(=O)NCCNc1nc2cc(-c3ccc(C(=O)N4CCN(C)CC4)cc3)sc2c(=O)n1C,x,x,x,13.0,-0.3,x
CC(=O)Nc1sc(N/N=C\c2ccccc2Cl)nc1-c1cccs1,-16.9,-1.3,-4.1,66.9*,15.7,-12.3
CCC(=O)OC1c2ccccc2C(=O)N1Cc1ccccc1 (stereo not given),7.5,-1.2,87.1*,3.7,-8.0,-1.1
Cc1cc(NC(=O)OC2CCCCC2)ccc1[N+](=O)[O-],70.7*,2.1,-28.4,-22.0,-9.3,34.1
CC(=O)Nc1ccccc1C(=O)C(=O)Nc1cccc(C(=O)NC2CC2)c1,-2.6,4.0,-5.8,1.2,3.8,-1.5
CCCCSc1nc(CCC)cc(=O)[nH]1,21.0,6.9,-16.6,91.7*,-2.5,-4.9
Cc1ccc(C(=O)NNC(=O)Cc2nc3nc(C)cc(C)n3n2)cc1,12.1,-0.2,x,-14.4,4.0,-0.4

# Screens deposited in PubChem by several laboratories.
